Bioassay records deposited in PubChem by National Center for Advancing Translational Sciences (NCATS).
HADH2 inh = HADH2 (human) dehydrogenase inhibition | recombinant HADH2, NADH fluorescence, beta-hydroxybutyryl-CoA | 73,000 compounds, 3.4% hits | AID 886 | Potency, µM (top dose mostly 57.1 µM), without a hit: at the highest dose activity change, negative = inhibition, actives largely listed as inhibitors; note: nearly all actives have a fitted effect of over 60% in size
Target sequence (Q99714 whole entry, looked up, one chain of several): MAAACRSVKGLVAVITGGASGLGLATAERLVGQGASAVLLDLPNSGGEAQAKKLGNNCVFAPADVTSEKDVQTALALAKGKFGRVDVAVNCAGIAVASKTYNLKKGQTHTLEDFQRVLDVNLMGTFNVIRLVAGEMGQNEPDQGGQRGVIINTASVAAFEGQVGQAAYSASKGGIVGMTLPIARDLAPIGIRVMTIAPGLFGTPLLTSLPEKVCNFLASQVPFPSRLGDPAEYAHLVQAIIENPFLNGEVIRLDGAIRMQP
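Read-out: 360 nm excitation, 450 nm emission, kinetic over 4 min. Conditions: His-tagged human HADH2 20 nM, pH 9.0 Tris with Tween-20, 1 mM NAD+, 90 uM beta-hydroxybutyryl-CoA.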
Bst PK mod = alters activity of Bacillus stearothermophilus pyruvate kinase; 51,000 compounds, 1.2% hits; purified pyruvate kinase, luminescence ATP production; ribose 5-phosphate activator present at AC10; Potency, µM; in the data active = potency below about 11 µM; inconclusive = mostly about 12 µM to 25 µM;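 the screen sought inhibitors and activators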;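 note: scaled between full activation by ribose 5 phosphate and full inhibition by luteolin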
HSD17B inh = blocks hydroxysteroid 17-beta dehydrogenase activity; Q99714; recombinant HSD17B10, NADH fluorescence kinetic; Potency, µM (titrated, usually from 57.1 µM), for the others: at the top dose activity change, negative = inhibition, actives largely listed as inhibitors; 75,000 compounds, 7.6% hits; AID 893;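 note: the protocol describes HADH2 (HSD17B10) and not the HSD17B4 of the title; nearly all actives have a fitted effect of over 70% in size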
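20 nM HADH2, pH 9.0 Tris/Tween; cpd preinc 15 min RT; start w/ 1 mM NAD+ + 90 uM b-hydroxybutyryl-CoA; kinetic fluor ex360/em450 q30s x 4 min; delta last-first.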
ERK AVP block = vasopressin-driven ERK pathway inhibition; HEK293-V1b, vasopressin-stimulated pERK AlphaScreen; 72,000 compounds, 0.99% hits; AID 995; Potency, µM (doses to about 57.5 µM), for the others: top-dose activity, negative = inhibition, usual class: inhibitors; note: nearly all actives have a fitted effect of over 55% in size
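V1b-HEK293 cells; cpd 30 min 37C; 25 nM vasopressin 5 min; lyse 10 min; AlphaScreen beads 5 hr RT. Normalized to DMSO basal and 25 nM vasopressin; AC50 by Hill fit.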
15-hLO inh = 15-hLO (ALOX15) enzyme inhibition; purified 15hLO-1, xylenol orange hydroperoxide absorbance; AID 887; P16050; 74,000 compounds, 1.4% hits; Potency, µM (top dose mostly 57.1 µM), for the others: top-dose activity change, negative = inhibition, most hits filed as inhibitors; note: nearly all actives have a fitted effect of over 55% in size
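Readout: Fe(III)-xylenol orange absorbance, 573-to-405 nm ratio as reaction progress. Enzyme 40 nM purified human 15hLO-1, substrate 50 uM arachidonic acid, 6 min RT after 15 min compound preincubation; Hepes pH 7.5 buffer with Triton X-100.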
Luciferase inh = inhibitors of firefly luciferase; P08659; purified firefly luciferase, luminescence, 8 min; Potency, µM (doses to about 57.1 µM), for the others: at the highest dose activity change, negative = inhibition, hits mostly inhibitors; 72,000 compounds, 2.2% hits; note: nearly all actives have a fitted effect of over 40% in size
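Inhibition of light generation by firefly luciferase from ATP and luciferin was profiled with concentration-response curves per sample, ATP held at 10 uM within the enzyme's linear range. Plates were read by luminescence after an 8-minute ambient incubation.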
* = called active by the depositor; i = inactive; ? = inconclusive; nt = not tested or not shown; [ ] = dose if it differs, or a comment. The list is not random: actives were taken first. Their share in the collection is about 11%. Unless noted, calls come from the whole dose curve; as a rule, active = well fitted curve in the direction sought with a large enough effect; inconclusive = small, poorly fitted or top-dose-only effect, or another doubt; inactive = no such curve, though single readings can be large; an effect the other way counts as inactive or inconclusive. Unless noted, % is set by controls: 0 for no effect and ±100 for the full control effect; potency is the fitted concentration of half-maximal effect.

SMILES | HADH2 inh | Bst PK mod | HSD17B inh | ERK AVP block | 15-hLO inh | Luciferase inh
CCNc1ncc2nc(CCc3ccccc3)c(=O)n(CCOC)c2n1 | -8.2% | nt | 25.1µM* | -28.1% | -2.6% | 0.1%[11.4 µM]
O=C(O)C(c1ccccc1)N1CCCC1 (configuration not stated) | 7.5% | >57 | -2.2% | -5.0% | 0.0% | 2.9%
O=C(Nc1ccc(N2CCN(C(=O)c3ccco3)CC2)c(Cl)c1)c1c(F)c(F)c(F)c(F)c1F | 6.0% | >57 | 1.8% | -21.4% | -0.5% | 0.0%
Cc1ccc2nc(-c3ccc(S(=O)(=O)N4CCOCC4)cc3)cn2c1 | ? | >57 | 7.94µM* | -4.6% | -12.0% | 0.9%
COc1ccc(C(=O)Nc2ccc(C)cn2)c(OC)c1 | 0.8% | 0.332* | 1.5% | 6.9% | -2.7% | 0.251µM*
C=CCn1c(=N)c(C(=O)OC)cc2c(=O)n3cccc(C)c3nc21 | -6.9% | >57 | 15.8µM* | -3.8% | -0.2% | -3.3%
C=C1C(=O)C=C2CN(C(=O)c3ccccc3)[C@@](Cc3ccc(F)cc3)(C(=O)OC)[C@@H]12 | -7.8% | nt | ? | 10µM* | nt | nt
CCCCN(C(=O)c1ccco1)c1nnc(-c2cc(OC)c(OC)c(OC)c2)s1 | ? | >57 | 15.8µM* | -23.7% | 4.7% | 1.6%
COCCn1c(=O)c(CCc2ccccc2)nc2cnc(OCc3ccccc3)nc21 | -8.7% | nt | 10.1% | 23.5% | -2.3% | 1.0%[11.4 µM]
c1ccc(-c2oc3ncnc(NCCCn4ccnc4)c3c2-c2ccccc2)cc1 | 31.6µM* | >57 | 25.1µM* | 25.1µM* | 2.5% | -0.1%
COCCCn1c(CCC(=O)O)ccc1-c1cccs1 | -8.9% | >57 | 25.1µM* | -3.0% | -19.6% | 3.1%
O=C(NCc1ccco1)c1cc2nc(-c3cccs3)cc(C(F)(F)F)n2n1 | 20.3% | nt | 31.6µM* | -18.7% | -3.1% | 1.3%
CCn1cc(C(=O)NCCc2ccccc2)c(=O)c2cc(F)c(N3CCN(C)CC3)cc21 | nt | >11.4 | nt | nt | nt | 1.0%[25.5 µM]
Cc1nc2cnc(OCc3ccccc3)nc2n(CCC#N)c1=O | 2.3% | nt | 2.8% | -16.7% | 3.4% | -0.2%[11.4 µM]
CN(C)c1ccc(-c2nc(N3CCNCC3)c3ccccc3n2)cc1 | 1.9% | nt | -1.3% | -7.3% | -10.2% | -6.1%[2.29 µM]
O=C(Nc1ccc(CN2CCCCC2)cc1)c1ccc(Br)o1 | 6.1% | >57 | -1.8% | -29.5% | 17.9% | 12.6µM*
O=C(O)CCCNc1cc(N2CCC3(CC2)OCCO3)c2noc3c2c1C(=O)c1ccccc1-3 | ? | i | 2.51µM* | 32.3% | ? | 25.1µM*
O=C(NCc1ccccc1)c1c(F)c(F)c(F)c(F)c1F | -0.6% | >57 | 1.2% | -14.8% | 2.1% | 2.9%
O=C(Nc1ccc(OC(F)(F)F)cc1)c1cnc2n(c1=O)CCS2 | 2.5% | nt | ? | nt | 15.4% | -4.2%
CCCN(CCC)c1nc2ccccc2nc1C(C#N)C(=O)OCCOC (configuration not stated) | -29.6% | >57 | ? | -20.8% | -3.5% | 0.1%
COc1ccc(OC)c(C2C(C#N)=C(N)Oc3cc(N)ccc32)c1 (configuration not stated) | -23.2% | nt | 4.7% | nt | -15.9% | nt
CC12CC[C@@H]3c4ccc(OS(=O)(=O)O)cc4CC[C@H]3C1CCC2=O (some centres not stated) | -0.9%[25.6 µM] | nt | 3.2%[25.6 µM] | 12.2%[25.7 µM] | 4.4%[25.6 µM] | 0.2%[25.5 µM]
COc1ccc(COC(=O)N/N=C2/C[C@@H](O)[C@@H](O)[C@@H]3[C@@H]4C(=O)N(Cc5ccc6c(c5)OCO6)C(=O)[C@H]4CC[C@H]23)cc1 | 6.0%[11.4 µM] | nt | -1.2%[11.4 µM] | 9.0%[11.5 µM] | 6.0%[11.4 µM] | 0.8%[11.4 µM]
Cc1cccc(NC(=O)c2sc3nc(-c4ccc(F)cc4)cn3c2C)n1 | 25.1µM* | >57 | 31.6µM* | 24.9% | -12.7% | -3.5%
Cc1ccc(NC(=O)CSc2nnc(-c3ccco3)c(-c3ccco3)n2)cc1 | nt | >25.6 | nt | nt | nt | -4.4%[25.5 µM]
Nc1c(S(=O)(=O)c2ccccc2)c2nc3ccccc3nc2n1/N=C/c1cccc(O)c1 | ? | ? | 25.1µM* | -18.7% | ? | 0.2%
N[C@@H](C(=O)O)c1cc(O)ccc1Cl | -5.8% | nt | 0.8% | 11.0% | -7.1%[25.6 µM] | 0.6%
OC(CNc1nc2ccccc2s1)c1ccccc1 (configuration not stated) | 8.1% | >57 | -2.7% | 25.1µM* | -11.2% | -12.5%
c1ccc(-c2oc3ncnc(NCCN4CCOCC4)c3c2-c2ccccc2)cc1 | ? | >57 | 31.6µM* | ? | -16.4% | -0.3%
CC(C)Cn1c(CN(C)Cc2ccccc2)nc2c1c(=O)n(C)c(=O)n2C | 18.9% | nt | 25.1µM* | nt | 9.3% | -2.0%
